Data as given in PubChem BioAssay (NCATS).
Results filed as inconclusive are left out. Activity calls are given as the source filed them. Calls come from the whole dose curve; as a rule, active = well fitted curve in the direction sought with a large enough effect; inconclusive = small, poorly fitted or top-dose-only effect, or another doubt; inactive = no such curve, though single readings can be large; an effect the other way counts as inactive or inconclusive.

What was measured:
KB-3-1 = assay: Cytotoxic Profiling of Annotated Libraries Using Quantitative High-Throughput Screening (AID 1296008); conditions: Five cell lines viability, CellTiter-Glo ATP luminescence, 48-72 h; max response: stronger effect = lower value; note: nearly all actives have a fitted effect of over 60% in size
How it was run: (§1)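 Cytotoxicity was measured as CellTiter-Glo ATP luminescence, read after 10 min at room temperature. Compound treatment of the cells lasted 48 or 72 hr at 37 degrees Celsius in a qHTS format.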

NIH3T3 [1] = assay: as above; conditions: Five cell lines viability, CellTiter-Glo ATP luminescence, 48-72 h; max response: stronger effect = lower value
How it was run: as §1

MCC-13 = assay: qHTS assay to identify novel small-molecules to repurpose for Merkel cell carcinoma treatment (AID 1296009); conditions: MCC and control cell lines, CellTiter-Glo viability, 72 h; series mostly up to 46 µM; note: nearly all actives have a fitted effect of over 60% in size; note: potency is the fitted concentration of half-maximal effect
How it was run: (§2)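 Cell viability measured by CellTiter-Glo following 72 hr compound treatment at 37 degree celsius, with NPC and MIPE libraries tested in 8- and 11-point concentration series.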

MCC-26 = assay: as above; conditions: MCC and control cell lines, CellTiter-Glo viability, 72 h; series mostly up to 46 µM
How it was run: as §2

MKL-1 = assay: as above; conditions: MCC and control cell lines, CellTiter-Glo viability, 72 h; series mostly up to 46 µM
How it was run: as §2

MKL-2 = assay: as above; conditions: MCC and control cell lines, CellTiter-Glo viability, 72 h; series mostly up to 46 µM
How it was run: as §2

UISO = assay: as above; conditions: MCC and control cell lines, CellTiter-Glo viability, 72 h; series mostly up to 46 µM
How it was run: as §2

WaGa = assay: as above; conditions: MCC and control cell lines, CellTiter-Glo viability, 72 h; series mostly up to 46 µM
How it was run: as §2

C33A = assay: Primary qHTS to identify gynecologic anti-cancer compounds using libraries of approved drugs and bioactive compounds (AID 1345084); conditions: Gynecologic cancer cell panel viability, ATPlite luminescence, 48 h; series mostly up to 57.5 µM; note: nearly all actives have a fitted effect of over 55% in size; note: potency is the fitted concentration of half-maximal effect
How it was run: (§3)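 ATP-based viability (ATPlite), 1,000 cells/well, 16 h pre-incubation, 48 h compound at 37 C, 5% CO2, 15 min RT before read.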

CAOV3 = assay: as above; conditions: Gynecologic cancer cell panel viability, ATPlite luminescence, 48 h; series mostly up to 57.5 µM
How it was run: as §3

CASKI = assay: as above; conditions: Gynecologic cancer cell panel viability, ATPlite luminescence, 48 h; series mostly up to 57.5 µM
How it was run: as §3

Es-2 = assay: as above; conditions: Gynecologic cancer cell panel viability, ATPlite luminescence, 48 h; series mostly up to 57.5 µM
How it was run: as §3

HeLa = assay: as above; conditions: Gynecologic cancer cell panel viability, ATPlite luminescence, 48 h; series mostly up to 57.5 µM
How it was run: as §3

Hek293T [2] = assay: as above; conditions: Gynecologic cancer cell panel viability, ATPlite luminescence, 48 h, control line for the selectivity index; series mostly up to 57.5 µM
How it was run: as §3

JEG-3 = assay: as above; conditions: Gynecologic cancer cell panel viability, ATPlite luminescence, 48 h; series mostly up to 57.5 µM
How it was run: as §3

OV90 = assay: as above; conditions: Gynecologic cancer cell panel viability, ATPlite luminescence, 48 h; series mostly up to 57.5 µM
How it was run: as §3

CRL-7250 = normal cell line; assay: qHTS assay to identify novel small-molecules to repurpose for Merkel cell carcinoma treatment (AID 1296009); conditions: MCC and control cell lines, CellTiter-Glo viability, 72 h; at 44.8 µM (top of the series) unless noted; note: nearly all actives have a fitted effect of over 60% in size; note: potency is the fitted concentration of half-maximal effect
How it was run: as §2

HACAT = assay: as above; conditions: MCC and control cell lines, CellTiter-Glo viability, 72 h; at 44.8 µM (top of the series) unless noted
How it was run: as §2

NIH3T3 [3] = assay: as above; conditions: MCC and control cell lines, CellTiter-Glo viability, 72 h; at 44.8 µM (top of the series) unless noted
How it was run: as §2

HEK293T [4] = assay: as above; conditions: MCC and control cell lines, CellTiter-Glo viability, 72 h; at 44.8 µM (top of the series) unless noted
How it was run: as §2
% is set by controls: 0 for no effect and ±100 for the full control effect.

CC(C)(C)NCC(O)c1ccccc1Cl (configuration not stated)
inactive: max response (KB-3-1) 2.34% | max response (NIH3T3 [1]) -6.71% | outcome (MCC-13) | Potency (MCC-26) | Potency (MKL-1) | Potency (MKL-2) | Potency (UISO) | Potency (WaGa) | Potency (C33A) | outcome (CAOV3) | outcome (CASKI) | Potency (Es-2) | Potency (HeLa) | outcome (Hek293T [2]) | outcome (JEG-3)

Clc1ccc(C(c2ccc(Cl)cc2)C(Cl)(Cl)Cl)cc1
inactive: max response (KB-3-1) -11.6% | max response (NIH3T3 [1]) -6.38% | outcome (MCC-13) | Potency (MCC-26) | Potency (MKL-1) | Potency (MKL-2) | Potency (UISO) | Potency (WaGa) | Potency (C33A) | outcome (CAOV3) | outcome (CASKI) | Potency (Es-2) | Potency (HeLa) | outcome (Hek293T [2]) | outcome (JEG-3) | Potency (OV90)

[N-]=[N+]=CC(=O)OC[C@H](N)C(=O)O
inactive: max response (KB-3-1) -24.6% | max response (NIH3T3 [1]) -9.9% | outcome (MCC-13) | Potency (MKL-1) | Potency (MKL-2) | Potency (UISO) | Potency (WaGa) | Potency (C33A) | outcome (CAOV3) | outcome (CASKI) | Potency (Es-2) | Potency (HeLa) | outcome (Hek293T [2]) | outcome (JEG-3) | Potency (OV90)

COc1ccc2c(c1OC)C(=O)O[C@H]2[C@@H]1c2cc3c(cc2CCN1C)OCO3
inactive: max response (KB-3-1) 3.84% | outcome (MCC-13) | Potency (MCC-26) | Potency (MKL-1) | Potency (MKL-2) | Potency (UISO) | Potency (WaGa) | Potency (C33A) | outcome (CAOV3) | outcome (CASKI) | Potency (Es-2) | Potency (HeLa) | outcome (Hek293T [2]) | outcome (JEG-3) | Potency (OV90)

O=[N+]([O-])O[C@H]1CO[C@H]2[C@@H]1OC[C@H]2O[N+](=O)[O-]
inactive: max response (NIH3T3 [1]) -0.157% | outcome (MCC-13) | Potency (MCC-26) | Potency (MKL-1) | Potency (MKL-2) | Potency (UISO) | Potency (WaGa) | Potency (C33A) | outcome (CAOV3) | outcome (CASKI) | Potency (Es-2) | Potency (HeLa) | outcome (Hek293T [2]) | outcome (JEG-3) | Potency (OV90)

CCCCCCn1c(=O)c2c(ncn2C)n(C)c1=O
inactive: outcome (CRL-7250)

C[C@]12Cc3cn[nH]c3C[C@@H]1CC[C@@H]1[C@@H]2CC[C@@]2(C)[C@H]1CC[C@]2(C)O
inactive: max response (NIH3T3 [1]) 3.99% | outcome (MCC-13) | Potency (MCC-26) | Potency (MKL-1) | Potency (MKL-2) | Potency (WaGa) | Potency (C33A) | outcome (CAOV3) | outcome (CASKI) | Potency (Es-2) | Potency (HeLa) | outcome (Hek293T [2]) | outcome (JEG-3) | Potency (OV90)

CC(C(=O)c1ccccc1)N(C)C (configuration not stated)
inactive: max response (NIH3T3 [1]) -10.7% | outcome (HACAT) | outcome (MCC-13) | Potency (MCC-26) | Potency (MKL-1) | Potency (MKL-2) | Potency (UISO) | Potency (WaGa) | outcome (CAOV3) | outcome (CASKI) | Potency (Es-2) | Potency (HeLa) | outcome (JEG-3) | Potency (OV90)

C=CCC1(C(C)CC)C(=O)NC(=O)NC1=O (configuration not stated)
inactive: outcome (NIH3T3 [1]) | outcome (CRL-7250) | outcome (MCC-13) | Potency (MKL-1) | Potency (MKL-2) | outcome (NIH3T3 [3]) | Potency (UISO) | Potency (WaGa) | Potency (C33A) | outcome (CAOV3) | outcome (CASKI) | Potency (Es-2) | Potency (HeLa) | outcome (Hek293T [2]) | outcome (JEG-3) | Potency (OV90)

O=c1oc2ccccc2c(O)c1Cc1c(O)c2ccccc2oc1=O
inactive: outcome (NIH3T3 [1]) | outcome (HACAT) | outcome (MCC-13) | Potency (MCC-26) | Potency (MKL-1) | Potency (MKL-2) | outcome (NIH3T3 [3]) | Potency (UISO) | Potency (WaGa) | Potency (C33A) | outcome (CAOV3) | outcome (CASKI) | Potency (Es-2) | Potency (HeLa) | outcome (Hek293T [2]) | outcome (JEG-3) | Potency (OV90)

C[C@]12CC[C@H]3[C@@H](CCC4=CC(=O)CC[C@@H]43)[C@@H]1CC[C@@H]2OC(=O)CCC1CCCCC1
inactive: outcome (NIH3T3 [1]) | outcome (CRL-7250) | outcome (MCC-13) | Potency (MCC-26) | Potency (MKL-1) | outcome (NIH3T3 [3]) | Potency (C33A) | outcome (CAOV3) | outcome (CASKI) | Potency (Es-2) | outcome (Hek293T [2]) | outcome (JEG-3) | Potency (OV90)
active: Potency (WaGa) 18.8 µM | Potency (HeLa) 11.2 µM

CCC(C)C(C)(COC(N)=O)COC(N)=O (configuration not stated)
inactive: outcome (NIH3T3 [1]) | outcome (HEK293T [4]) | outcome (MCC-13) | Potency (MKL-1) | Potency (MKL-2) | outcome (NIH3T3 [3]) | Potency (UISO) | Potency (WaGa) | Potency (C33A) | outcome (CAOV3) | outcome (CASKI) | Potency (Es-2) | Potency (HeLa) | outcome (Hek293T [2]) | outcome (JEG-3) | Potency (OV90)

CC(=O)Nc1ccc(/C=N/NC(N)=S)cc1
inactive: outcome (CRL-7250)

ClCCN1CCCC1
inactive: outcome (NIH3T3 [1]) | outcome (HACAT) | outcome (HEK293T [4]) | outcome (MCC-13) | Potency (MKL-1) | Potency (MKL-2) | outcome (NIH3T3 [3]) | Potency (UISO) | Potency (WaGa) | Potency (C33A) | outcome (CAOV3) | outcome (CASKI) | Potency (Es-2) | Potency (HeLa) | outcome (Hek293T [2]) | outcome (JEG-3) | Potency (OV90)
